Consider 39 sequences from publication PMC7862700, “An all-to-all approach to the identification of sequence-specific readers for epigenetic DNA modifications on cytosine”.

The target of one test is T1, EHF (Homo sapiens, UniProt Q9NZC4 1-300).
T1 sequence: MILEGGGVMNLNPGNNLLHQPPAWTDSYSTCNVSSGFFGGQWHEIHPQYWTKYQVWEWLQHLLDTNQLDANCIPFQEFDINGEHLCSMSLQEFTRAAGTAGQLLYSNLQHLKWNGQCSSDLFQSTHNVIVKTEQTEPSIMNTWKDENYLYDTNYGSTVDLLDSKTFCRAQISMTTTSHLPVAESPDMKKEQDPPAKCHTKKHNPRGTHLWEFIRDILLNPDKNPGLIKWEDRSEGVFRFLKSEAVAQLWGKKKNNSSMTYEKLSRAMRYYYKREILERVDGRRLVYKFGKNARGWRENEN
Briefly: DAPPL (digital affinity profiling via proximity ligation, sequencing); 10 mM Tris-HCl pH 7.5, 50 mM NaCl, 1 mM DTT, 4% glycerol, room temperature, 30 min; GST-TFs on glutathione beads, 16-mer random dsDNA library, 0.1% formaldehyde crosslink after washing; high values mean tight binding. To be noted: protein: recombinant; tags: N-terminal GST; dsDNA, one strand shown. A digest of the protocol:
(§1)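 The binding signal reported is, for every hexamer, its read frequency for a factor over its read frequency for the tag-only sample. Reads came from pools of yeast-expressed, GST-fused human transcription factors on glutathione beads, barcoded with DNA and mixed with that sample, which were incubated with 200 nmole of a random double-stranded 16-mer DNA library in Tris/NaCl/DTT/glycerol buffer at room temperature for 30 min. After washing, the pools were crosslinked with 0.1% formaldehyde, proximity-ligated with BsaI/T4 ligase for 1 h at 37 °C, PCR-amplified and sequenced on an Illumina NextSeq500.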
Consider TTTGTG, for which the binding signal was 1.15 fold enrichment (6-mer frequency, TF over GST control).
Take AATTCA: the binding signal was 1.27 fold enrichment (6-mer frequency, TF over GST control).
TTGCTC: the binding signal was 1.3 fold enrichment (6-mer frequency, TF over GST control).
With CTAAAC, the binding signal was 1.18 fold enrichment (6-mer frequency, TF over GST control).
As to TAGGCT, the binding signal was 1.2 fold enrichment (6-mer frequency, TF over GST control).
Regarding CCTCTG, the binding signal was 1.67 fold enrichment (6-mer frequency, TF over GST control).
As for TGTCTA, the binding signal was 1.12 fold enrichment (6-mer frequency, TF over GST control).
In the case of TTCACC, the binding signal was 1.19 fold enrichment (6-mer frequency, TF over GST control).
For ATCTAC, the binding signal was 1.25 fold enrichment (6-mer frequency, TF over GST control).
As for CACTAT, the binding signal was 1.16 fold enrichment (6-mer frequency, TF over GST control).
On the same count and under the same terms, under TAATCC stands 1.25 fold enrichment (6-mer frequency, TF over GST control); under AAAGAT, 1.18 fold enrichment (6-mer frequency, TF over GST control); under CGTCTT, 1.41 fold enrichment (6-mer frequency, TF over GST control).
Same read-out and setting: under ACTGAA stands 1.1 fold enrichment (6-mer frequency, TF over GST control); under CTCCGC, 1.37 fold enrichment (6-mer frequency, TF over GST control).
The same measure, in the same setting: under CAACTC stands 1.19 fold enrichment (6-mer frequency, TF over GST control); under TACAAT, 1.38 fold enrichment (6-mer frequency, TF over GST control).
Take CCATCT: the binding signal was 1.33 fold enrichment (6-mer frequency, TF over GST control).
As for TCCCCG, the binding signal is 1.35 fold enrichment (6-mer frequency, TF over GST control).
With ACTCTA, the binding signal is 1.56 fold enrichment (6-mer frequency, TF over GST control).
On the same count and under the same terms, under CCCTCC stands 1.37 fold enrichment (6-mer frequency, TF over GST control); under ATATTC, 1.19 fold enrichment (6-mer frequency, TF over GST control).
Take CGCTTA: the binding signal is 1.18 fold enrichment (6-mer frequency, TF over GST control).
Take ACGTTA: the binding signal is 1.11 fold enrichment (6-mer frequency, TF over GST control).
Regarding GCCTTT, the binding signal is 1.35 fold enrichment (6-mer frequency, TF over GST control).
With TTCGAG, the binding signal is 1.19 fold enrichment (6-mer frequency, TF over GST control).
On the same count and under the same terms, under CTGAGC stands 1.18 fold enrichment (6-mer frequency, TF over GST control); under AATTCT, 1.28 fold enrichment (6-mer frequency, TF over GST control).
CCTGAA: the binding signal is 1.33 fold enrichment (6-mer frequency, TF over GST control).
On to TAACTT, for which the binding signal is 1.35 fold enrichment (6-mer frequency, TF over GST control).
Same read-out and setting: under CTCATC stands 1.35 fold enrichment (6-mer frequency, TF over GST control).
On to TCTCAT, for which the binding signal is 1.31 fold enrichment (6-mer frequency, TF over GST control).
For TGATGA, the binding signal was 1.32 fold enrichment (6-mer frequency, TF over GST control).
Still for that read-out and setting: under TTAAAT stands 1.14 fold enrichment (6-mer frequency, TF over GST control).
Regarding TTTCAA, the binding signal was 1.3 fold enrichment (6-mer frequency, TF over GST control).
With ATATGG, the binding signal was 1.27 fold enrichment (6-mer frequency, TF over GST control).
On to ACTTGG, for which the binding signal was 1.1 fold enrichment (6-mer frequency, TF over GST control).
Still for that read-out and setting: under CACATT stands 1.23 fold enrichment (6-mer frequency, TF over GST control); under TCCTGA, 1.45 fold enrichment (6-mer frequency, TF over GST control).

The target in the next test is SPI1 (Homo sapiens, UniProt P17947 1-270). Described as above. To be noted: protein: recombinant; tags: N-terminal GST; dsDNA, one strand shown. The gist of the method:
as §1
For the sequence TTTGTG, the binding signal is 1.12 fold enrichment (6-mer frequency, TF over GST control).
For AATTCA, the binding signal was 1.29 fold enrichment (6-mer frequency, TF over GST control).
In the case of TTGCTC, the binding signal is 1.3 fold enrichment (6-mer frequency, TF over GST control).
As for CTAAAC, the binding signal is 1.17 fold enrichment (6-mer frequency, TF over GST control).
For TAGGCT, the binding signal is 1.19 fold enrichment (6-mer frequency, TF over GST control).
For CCTCTG, the binding signal is 1.63 fold enrichment (6-mer frequency, TF over GST control).
Still for that read-out and setting: under TGTCTA stands 1.09 fold enrichment (6-mer frequency, TF over GST control); under TTCACC, 1.4 fold enrichment (6-mer frequency, TF over GST control).
The same measure, in the same setting: under ATCTAC stands 1.34 fold enrichment (6-mer frequency, TF over GST control); under CACTAT, 1.25 fold enrichment (6-mer frequency, TF over GST control).
Regarding TAATCC, the binding signal is 1.29 fold enrichment (6-mer frequency, TF over GST control).
For the sequence AAAGAT, the binding signal is 1.23 fold enrichment (6-mer frequency, TF over GST control).
On the same count and under the same terms, under CGTCTT stands 1.45 fold enrichment (6-mer frequency, TF over GST control); under ACTGAA, 1.23 fold enrichment (6-mer frequency, TF over GST control).
As to CTCCGC, the binding signal was 1.56 fold enrichment (6-mer frequency, TF over GST control).
Take CAACTC: the binding signal was 1.31 fold enrichment (6-mer frequency, TF over GST control).
On to TACAAT, for which the binding signal is 1.25 fold enrichment (6-mer frequency, TF over GST control).
With CCATCT, the binding signal is 1.21 fold enrichment (6-mer frequency, TF over GST control).
Regarding TCCCCG, the binding signal was 1.18 fold enrichment (6-mer frequency, TF over GST control).
Same read-out and setting: under ACTCTA stands 1.5 fold enrichment (6-mer frequency, TF over GST control).
Consider CCCTCC, for which the binding signal was 1.35 fold enrichment (6-mer frequency, TF over GST control).
On to ATATTC, for which the binding signal was 1.19 fold enrichment (6-mer frequency, TF over GST control).
Turning to CGCTTA, the binding signal is 1.24 fold enrichment (6-mer frequency, TF over GST control).
For the sequence ACGTTA, the binding signal was 1.19 fold enrichment (6-mer frequency, TF over GST control).
On the same count and under the same terms, under GCCTTT stands 1.49 fold enrichment (6-mer frequency, TF over GST control); under TTCGAG, 1.21 fold enrichment (6-mer frequency, TF over GST control); under CTGAGC, 1.11 fold enrichment (6-mer frequency, TF over GST control).
Regarding AATTCT, the binding signal was 1.27 fold enrichment (6-mer frequency, TF over GST control).
CCTGAA: the binding signal was 1.35 fold enrichment (6-mer frequency, TF over GST control).
Regarding TAACTT, the binding signal is 1.62 fold enrichment (6-mer frequency, TF over GST control).
On the same count and under the same terms, under CTCATC stands 1.21 fold enrichment (6-mer frequency, TF over GST control).
For TCTCAT, the binding signal is 1.37 fold enrichment (6-mer frequency, TF over GST control).
As to TGATGA, the binding signal is 1.2 fold enrichment (6-mer frequency, TF over GST control).
Consider TTAAAT, for which the binding signal was 1.12 fold enrichment (6-mer frequency, TF over GST control).
The same measure, in the same setting: under TTTCAA stands 1.32 fold enrichment (6-mer frequency, TF over GST control).
As to ATATGG, the binding signal is 1.17 fold enrichment (6-mer frequency, TF over GST control).
On the same count and under the same terms, under ACTTGG stands 1.21 fold enrichment (6-mer frequency, TF over GST control); under CACATT, 1.14 fold enrichment (6-mer frequency, TF over GST control); under TCCTGA, 1.47 fold enrichment (6-mer frequency, TF over GST control).

The target in the next test is SPIB (Homo sapiens, UniProt Q01892 1-262). Described as above. The settings on record: protein: recombinant; tags: N-terminal GST; dsDNA, one strand shown. The gist of the method: as §1
Chain of SPIB (Q01892 whole entry): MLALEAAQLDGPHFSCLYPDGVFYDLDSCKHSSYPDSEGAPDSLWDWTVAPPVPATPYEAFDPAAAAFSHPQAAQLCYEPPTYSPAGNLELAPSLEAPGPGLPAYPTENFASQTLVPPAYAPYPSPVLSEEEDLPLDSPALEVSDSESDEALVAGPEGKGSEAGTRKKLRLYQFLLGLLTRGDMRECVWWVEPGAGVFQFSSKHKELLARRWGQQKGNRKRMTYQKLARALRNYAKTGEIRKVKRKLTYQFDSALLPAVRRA
Take TTTGTG: the binding signal is 1.09 fold enrichment (6-mer frequency, TF over GST control).
The same measure, in the same setting: under AATTCA stands 1.33 fold enrichment (6-mer frequency, TF over GST control); under TTGCTC, 1.25 fold enrichment (6-mer frequency, TF over GST control).
Turning to CTAAAC, the binding signal is 1.19 fold enrichment (6-mer frequency, TF over GST control).
Consider TAGGCT, for which the binding signal was 1.1 fold enrichment (6-mer frequency, TF over GST control).
Turning to CCTCTG, the binding signal is 1.6 fold enrichment (6-mer frequency, TF over GST control).
In the case of TGTCTA, the binding signal is 1.02 fold enrichment (6-mer frequency, TF over GST control).
For TTCACC, the binding signal was 1.28 fold enrichment (6-mer frequency, TF over GST control).
With ATCTAC, the binding signal is 1.35 fold enrichment (6-mer frequency, TF over GST control).
Turning to CACTAT, the binding signal was 1.17 fold enrichment (6-mer frequency, TF over GST control).
Turning to TAATCC, the binding signal was 1.28 fold enrichment (6-mer frequency, TF over GST control).
As for AAAGAT, the binding signal was 1.3 fold enrichment (6-mer frequency, TF over GST control).
For the sequence CGTCTT, the binding signal was 1.5 fold enrichment (6-mer frequency, TF over GST control).
Same read-out and setting: under ACTGAA stands 1.07 fold enrichment (6-mer frequency, TF over GST control).
Take CTCCGC: the binding signal is 1.37 fold enrichment (6-mer frequency, TF over GST control).
Regarding CAACTC, the binding signal is 1.22 fold enrichment (6-mer frequency, TF over GST control).
For TACAAT, the binding signal is 1.26 fold enrichment (6-mer frequency, TF over GST control).
On the same count and under the same terms, under CCATCT stands 1.28 fold enrichment (6-mer frequency, TF over GST control).
Consider TCCCCG, for which the binding signal is 1.13 fold enrichment (6-mer frequency, TF over GST control).
Consider ACTCTA, for which the binding signal was 1.45 fold enrichment (6-mer frequency, TF over GST control).
As to CCCTCC, the binding signal is 1.39 fold enrichment (6-mer frequency, TF over GST control).
ATATTC: the binding signal was 1.22 fold enrichment (6-mer frequency, TF over GST control).
Consider CGCTTA, for which the binding signal is 1.41 fold enrichment (6-mer frequency, TF over GST control).
Turning to ACGTTA, the binding signal was 1.06 fold enrichment (6-mer frequency, TF over GST control).
Still for that read-out and setting: under GCCTTT stands 1.35 fold enrichment (6-mer frequency, TF over GST control); under TTCGAG, 1.31 fold enrichment (6-mer frequency, TF over GST control); under CTGAGC, 1.06 fold enrichment (6-mer frequency, TF over GST control).
The same measure, in the same setting: under AATTCT stands 1.39 fold enrichment (6-mer frequency, TF over GST control); under CCTGAA, 1.42 fold enrichment (6-mer frequency, TF over GST control).
On to TAACTT, for which the binding signal was 1.43 fold enrichment (6-mer frequency, TF over GST control).
Same read-out and setting: under CTCATC stands 1.41 fold enrichment (6-mer frequency, TF over GST control); under TCTCAT, 1.33 fold enrichment (6-mer frequency, TF over GST control).
Still for that read-out and setting: under TGATGA stands 1.33 fold enrichment (6-mer frequency, TF over GST control); under TTAAAT, 1.13 fold enrichment (6-mer frequency, TF over GST control).
On to TTTCAA, for which the binding signal is 1.37 fold enrichment (6-mer frequency, TF over GST control).
Take ATATGG: the binding signal is 1.24 fold enrichment (6-mer frequency, TF over GST control).
Take ACTTGG: the binding signal was 1.25 fold enrichment (6-mer frequency, TF over GST control).
For CACATT, the binding signal is 1.12 fold enrichment (6-mer frequency, TF over GST control).
Still for that read-out and setting: under TCCTGA stands 1.46 fold enrichment (6-mer frequency, TF over GST control).
